# Inconclusive results are not listed. Where a call stands in place of a potency, no number is given. A number with no mark means an inactive call. Calls of active or inactive are those of the source. Unless noted, calls come from the whole dose curve; as a rule, active = well fitted curve in the direction sought with a large enough effect in the repeat runs; inconclusive = weak or mixed curves; inactive = no such curve, though single readings can be large; an effect the other way counts as inactive or inconclusive.
# Assays:
# [1] = qHTS assay to identify small molecule antagonists of the vitamin D receptor (VDR) signaling pathway - cell viability counter screen (AID 743225); note: nearly all actives have a fitted effect of over 50% in size; note: potency is the fitted concentration of half-maximal effect
# Method in brief: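 Cytotoxicity counter screen read by CellTiter-Glo luminescence (30 min, room temperature) in the same wells as the VDR-bla antagonist readout. HEK 293T VDR-UAS-bla cells had 16 h at 37C with compound and 3 nM (final) 1-alpha,25-dihydroxyvitamin D3, then 2 h with FRET substrate.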
# [2] = qHTS assay to identify small molecule agonists of the NFkB signaling pathway - cell viability counter screen (AID 1159515; calls by dose curve; note: nearly all actives have a fitted effect of over 55% in size; note: potency is the fitted concentration of half-maximal effect)
# Method in brief: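 Viability in NFkB-bla ME-180 cells was measured by CellTiter-Glo luminescence, 30 min room temperature, in wells already treated 5 hr with compounds and read for reporter FRET.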
# [3] = qHTS assay to identify small molecule agonists of the endoplasmic reticulum stress response signaling pathway (AID 1159516; active = well fitted activation curve with a large enough effect in the signal ratio in the repeat runs, not every such curve was filed as active; the % refers to the signal ratio)
# Method in brief: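 ER stress element reporter (bla) in HeLa. 1,500 cells/well, overnight attachment; 5 hr compound; 2 hr RT substrate; dual-emission fluorescence.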
# [4] = qHTS assay to identify small molecule antagonists of the retinoid-related orphan receptor gamma (ROR-gamma) signaling pathway - cell viability counter screen (AID 1159520); note: nearly all actives have a fitted effect of over 50% in size
# Method in brief: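 Tet-on ROR gamma CHO cells (1,000/well) were plated 4 hr, given compounds in DMSO for 2 hr at 37 C, then induced with 1 uM final doxycycline for 16 hr. Viability was read as ATP by CellTiter-Glo luminescence after 30 min.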
# [5] = qHTS assay to identify small molecule agonists of the AP-1 signaling pathway - cell viability counter screen (AID 1159525; calls by dose curve; note: nearly all actives have a fitted effect of over 55% in size)
# Method in brief: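 ME-180 AP-1-bla, 2500 cells/well, Opti-MEM + 0.5% dialyzed FBS; overnight 37 °C; cpd 15-pt titration, 5 h 37 °C; CellTiter-Glo 30 min RT; luminescence read; normalised to TOAB and DMSO controls.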
# [6] = qHTS assay to identify small molecule agonists of the AP-1 signaling pathway (AID 1159526; calls by dose curve; note: potency is the fitted concentration of half-maximal effect)
# [7] = qHTS assay to identify small molecule agonists of the RXR signaling pathway - cell viability counter screen (AID 1159529); note: nearly all actives have a fitted effect of over 50% in size; note: potency is the fitted concentration of half-maximal effect
# Method in brief: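 CellTiter-Glo luminescence gave viability in the wells also read for beta-lactamase. Cells (RXR-alpha-UAS-bla HEK 293T, 2% charcoal-stripped FBS medium) had 5 hr plating, then 16 hr compound exposure at 37 C; tetraoctyl ammonium bromide served as positive control.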
# [8] = qHTS assay to identify small molecule antagonists of the retinoid acid receptor (RAR) signaling pathway - cell viability counter screen (AID 1159551); note: nearly all actives have a fitted effect of over 35% in size
# Method in brief: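 Following overnight attachment, C3RL4 reporter cells received DMSO-dissolved compounds and then retinol (1 uM final). Six hours later at 37 C, ATP content was measured by CellTiter-Glo luminescence.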
# [9] = qHTS assay to identify small molecule agonists of the retinoic acid receptor (RAR) signaling pathway (AID 1159553); settings: C3RL4 RARE luciferase reporter, agonist, 6 h; activation: at 73.3 µM (top of the series) unless noted; note: potency is the fitted concentration of half-maximal effect
# Method in brief: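 Cell line C3RL4, RARE luciferase reporter. Treatment: compounds in DMSO, 6 hr, 37 C, 5% CO2, after overnight plating. Detection: luminescence, 30 min RT after reagent.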
# [10] = molecular target: Nuclear receptor ROR-gamma (Homo sapiens) (UniProt P51449); test: qHTS assay to identify small molecule antagonists of the retinoid-related orphan receptor gamma (ROR-gamma) signaling pathway (AID 1159521; note: top concentration of the series differs between compounds; nearly all actives have a fitted effect of over 50% in size)
# Method in brief: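 Antagonist read-out: drop in luminescence (ONE-Glo) from an RORE-LUC reporter in CHO cells with doxycycline-inducible ROR-gamma; 2 hr compound pretreatment, 1 uM doxycycline, 16 hr incubation at 37 C.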
# [11] = qHTS assay to identify small molecule antagonists of the retinoic acid receptor (RAR) signaling pathway (AID 1159552; note: nearly all actives have a fitted effect of over 50% in size)
# Method in brief: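 Luminescent RARE reporter read-out in C3RL4 cells: 6 hr co-treatment at 37 C of test compounds with retinol at 1 uM final. Cells plated overnight beforehand; luciferase reagent incubated 30 min at room temperature before reading.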
# [12] = qHTS assay to identify small molecule antagonists of the estrogen related receptor (ERR) signaling pathway from Tox21 library - cell viability counter screen (AID 1224834); note: nearly all actives have a fitted effect of over 30% in size; note: potency is the fitted concentration of half-maximal effect
# Method in brief: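 Viability readout (CellTiter-Fluor fluorescence, 30 min at 37 C) multiplexed with the ERR assay; cells treated 17.5 h at 37 C with compounds delivered in DMSO.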
# [13] = molecular target: Retinoic acid receptor RXR-alpha (Homo sapiens) (UniProt P19793); test: qHTS assay to identify small molecule agonists of the RXR signaling pathway (AID 1159527; calls by dose curve; note: nearly all actives have a fitted effect of over 35% in size)
# Sequence of Retinoic acid receptor RXR-alpha (Homo sapiens) (P19793 whole entry, looked up): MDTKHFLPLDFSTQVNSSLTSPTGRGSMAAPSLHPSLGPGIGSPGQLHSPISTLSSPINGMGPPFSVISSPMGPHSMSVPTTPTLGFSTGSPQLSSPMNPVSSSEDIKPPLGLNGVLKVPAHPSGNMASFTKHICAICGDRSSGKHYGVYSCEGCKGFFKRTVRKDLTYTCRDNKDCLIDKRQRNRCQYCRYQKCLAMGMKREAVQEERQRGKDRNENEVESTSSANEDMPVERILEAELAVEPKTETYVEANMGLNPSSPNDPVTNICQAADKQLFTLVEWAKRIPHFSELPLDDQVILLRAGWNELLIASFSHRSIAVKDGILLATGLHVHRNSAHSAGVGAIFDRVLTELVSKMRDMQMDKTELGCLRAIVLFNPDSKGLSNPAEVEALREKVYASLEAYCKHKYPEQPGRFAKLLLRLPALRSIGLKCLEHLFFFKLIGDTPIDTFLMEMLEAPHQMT
# Method in brief: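 Agonist-mode beta-lactamase reporter assay: HEK 293T RXR-alpha-UAS-bla cells treated 16 hr at 37 C with compounds, 9-cis retinoic acid as positive control. LiveBLAzer FRET substrate, 405 nm excitation, 460/530 nm emission.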
# [14] = qHTS assay to identify small molecule antagonists of the estrogen related receptor (ERR) signaling pathway - cell viability counter screen (AID 1224818);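 note: viability measured after 17.5 h of compound exposure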
# Method in brief: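 Here, ERR cells are plated at 2,000 cells per well, allowed 6 h to attach, and treated with compounds in DMSO for 17.5 h at 37 C. CellTiter-Fluor is then added and fluorescence read after 30 min.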
# [15] = qHTS assay to identify small molecule antagonists of the estrogen related receptor (ERR) signaling pathway (AID 1224819)
# Method in brief: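 LOPAC library screened for antagonism as reduced One-Glo luminescence in ERR reporter cells (2,000/well). Compounds were added after 6 h pre-incubation and left 18 h at 37C; reading followed a 30 min room-temperature reagent step.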
# [16] = qHTS assay to identify small molecule agonists of the estrogen related receptor (ERR) signaling pathway (AID 1224820)
# Method in brief: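 ERR reporter cells (NTP line) plated 2,000/well, incubated 6 h at 37 C/5% CO2, then pinned with compounds in DMSO and held 18 h at 37 C. One-Glo added; luminescence read after 30 min at room temperature.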
# [17] = tested on: estrogen-related receptor alpha (ERRalpha) with PGC-1alpha coactivator, human; test: qHTS assay to identify small molecule antagonists of the estrogen related receptor signaling pathway with the pleiotropic PPARgamma coactivator (PGC) (AID 1224821; calls by dose curve)
# Method in brief: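 Cells engineered for PGC/ERR signalling (line from NTP) were plated 6 h at 37 C/5% CO2, then exposed to DMSO-dissolved compound for 18 h at 37 C. Luciferase activity was read by One-Glo luminescence after 30 min at room temperature.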
# [18] = qHTS assay to identify small molecule antagonists of the estrogen related receptor signaling pathway with the pleiotropic PPARgamma coactivator (PGC) cell viability counter screen (AID 1224822;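 note: viability read after 17.5 h compound exposure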)
# Method in brief: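 qHTS format, DMSO compound stocks pin-transferred onto PGC/ERR cells 6 h after plating; 17.5 h exposure at 37 C, then CellTiter-Fluor fluorescence.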
# [19] = qHTS assay to identify small molecule agonists of the estrogen related receptor signaling pathway with the pleiotropic PPARgamma coactivator (PGC) (AID 1224823)
# Method in brief: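 PGC/ERR reporter cells were seeded, rested 6 h at 37 C/5% CO2, then exposed to compounds in DMSO by pin transfer for 18 h at 37 C. Luciferase activity was read as luminescence after One-Glo reagent and 30 min at room temperature.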
structure (smiles),measurement,setting,value
C=CC(=O)OCCOC(=O)C=C,Potency,[1],inactive
same,Potency,[2],inactive
same,Potency,[3],inactive
same,Potency,[4],inactive
same,Potency,[5],inactive
same,Potency,[6],inactive
same,Potency,[7],inactive
same,Potency,[8],inactive
same,Potency,[9],inactive
CNC(=O)c1ccccc1Sc1ccc2c(/C=C/c3ccccn3)n[nH]c2c1,Potency,[1],23.9 µM (active)
same,Potency,[2],inactive
same,Potency,[3],inactive
same,Potency,[10],inactive
same,Potency,[5],inactive
same,Potency,[6],inactive
same,Potency,[8],inactive
same,Potency,[11],inactive
same,Potency,[9],0.188 µM (active)
same,Potency,[12],26.6 µM (active)
Cc1cccc2cccnc12,Potency,[1],inactive
same,Potency,[2],inactive
same,Potency,[3],inactive
same,Potency,[4],inactive
same,Potency,[5],inactive
same,Potency,[6],inactive
same,Potency,[13],inactive
same,Potency,[7],inactive
same,Potency,[8],inactive
same,Potency,[11],inactive
same,Potency,[9],inactive
same,Potency,[12],inactive
CN1CCN2c3ccccc3Cc3ccccc3C2C1 (stereo unspecified),Potency,[1],inactive
same,Potency,[2],inactive
same,Potency,[3],inactive
same,Potency,[4],inactive
same,Potency,[10],inactive
same,Potency,[5],inactive
same,Potency,[13],inactive
same,Potency,[7],inactive
same,Potency,[8],inactive
same,Potency,[11],inactive
same,Potency,[9],inactive
same,outcome,[14],inactive
same,Potency,[15],inactive
same,outcome,[16],inactive
same,Potency,[17],inactive
same,Potency,[18],inactive
same,outcome,[19],inactive
same,Potency,[12],inactive
CN1CCC[C@@H]1CCO[C@](C)(c1ccccc1)c1ccc(Cl)cc1,Potency,[2],21.3 µM (active)
same,Potency,[3],inactive
same,Potency,[4],inactive
same,Potency,[5],inactive
same,Potency,[7],8.49 µM (active)
same,Potency,[8],inactive
same,Potency,[12],26.6 µM (active)
O=C(O)CN(CCN(CC(=O)O)CC(=O)O)CC(=O)O,"viability change, negative = cytotoxic",[1],4.84% [at 3.11 µM]
same,"activity, negative = cytotoxic",[2],-2.83% [at 3.12 µM]
same,activation,[3],-1.14% [at 3.11 µM]
same,"activity, negative = cytotoxicity",[4],-1.43% [at 3.27 µM]
same,"viability change, negative = cytotoxic",[5],-2.04% [at 2.72 µM]
same,activation,[13],-6.85% [at 2.71 µM]
same,"activity change, negative = cytotoxicity",[7],-6.94% [at 2.72 µM]
same,"activity change, negative = cytotoxicity",[8],1.05% [at 3.27 µM]
same,"viability change, negative = cytotoxic",[12],1.59% [at 3.27 µM]
CC(CCc1ccccc1)NCC(O)c1ccc(O)c(C(N)=O)c1 (stereo unspecified),Potency,[2],inactive
same,Potency,[3],inactive
same,Potency,[4],inactive
same,Potency,[10],inactive
same,Potency,[5],inactive
same,Potency,[13],inactive
same,Potency,[7],inactive
same,Potency,[8],inactive
same,Potency,[11],inactive
same,Potency,[9],inactive
same,outcome,[14],inactive
same,Potency,[18],inactive
same,Potency,[12],27.3 µM (active)
S=c1nccc[nH]1,Potency,[1],inactive
same,Potency,[2],inactive
same,Potency,[3],inactive
same,Potency,[4],inactive
same,Potency,[5],inactive
same,Potency,[6],49.1 µM (active)
same,Potency,[13],inactive
same,Potency,[7],inactive
same,Potency,[8],inactive
same,Potency,[12],inactive
C[C@H]1NCc2cc(-c3ccc4c(=O)c(C(=O)O)cn(C5CC5)c4c3OC(F)F)ccc21,Potency,[1],inactive
same,Potency,[2],inactive
same,Potency,[3],inactive
same,"activity, negative = cytotoxicity",[4],-17.1% [at 19 µM]
same,"viability change, negative = cytotoxic",[5],1.98% [at 15.8 µM]
same,activation,[6],-2.94% [at 15.8 µM]
same,activation,[13],-4.06% [at 15.8 µM]
same,"activity change, negative = cytotoxicity",[8],0.739% [at 19 µM]
same,Potency,[9],inactive
same,"viability change, negative = cytotoxic",[12],-0.362% [at 19 µM]
CCCCCC/C=C\CCCCCCCC(=O)O,Potency,[2],inactive
same,Potency,[3],inactive
same,Potency,[4],inactive
same,Potency,[10],inactive
same,Potency,[7],inactive
same,Potency,[8],inactive
same,Potency,[11],inactive
same,Potency,[9],inactive
CC(=O)CC(=O)Nc1ccc(S(=O)(=O)O)cc1,Potency,[1],inactive
same,Potency,[2],inactive
same,Potency,[3],inactive
same,Potency,[4],inactive
same,Potency,[5],inactive
same,Potency,[6],inactive
same,Potency,[13],inactive
same,Potency,[7],inactive
same,Potency,[8],inactive
same,Potency,[12],inactive

# From PubChem BioAssay (Tox21)
